Laboratory results from PubChem BioAssay (EPA / NIEHS).
Active and inactive are the calls of the source. The calls were made as follows: active = hit-call score of the fitted dose curve at least 0.9, where 1 is the maximum; inactive = score below 0.9.

Test system: not listed separately
Test: ATG_RORE_CIS: Attagene CIS-FACTORIAL HepG2 Assay for human RAR-related Orphan Receptor Element (RORE) (AID 2282959)
Conditions: HepG2 Attagene cis-factorial RORE reporter, mRNA; actives raise or lower the signal
Summary of the method: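 Cells were HepG2 carrying transfected cis-regulated reporter constructs, dosed for 24 hours. Total RNA was reverse-transcribed and reporter cDNA amplified, fluorescently labeled and sized by capillary electrophoresis. Activity was fitted bidirectionally relative to DMSO.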

SMILES | outcome | AC50
Nc1ccc(-c2ccc(N)c(N)c2)cc1N | inactive | –
CCOP(O)OCC | inactive | –
C#CC1(O)CCCCC1 | inactive | –
O=c1[nH]c(Cl)c(Cl)cc1Cl | inactive | –
CCC(C)c1cc(C(C)(C)C)cc(-n2nc3ccccc3n2)c1O (stereo unspecified) | inactive | –
[CH3][Sn]([Cl])([Cl])[Cl] | inactive | –
Nc1c(Cl)c(Cl)c(Cl)c(Cl)c1Cl | inactive | –
Nc1ccccc1C(=O)OCCc1ccccc1 | – | 20.8 µM (active)
N#Cc1cccc(C#N)c1 | inactive | –
Nc1cc(Cl)cc(Cl)c1 | inactive | –
COc1ncc(F)c2nc(S(=O)(=O)Nc3c(F)cccc3F)nn12 | inactive | –
COC(C)(C)CCC[C@H](C)C/C=C/C(C)=C/C(=O)OC(C)C | inactive | –
[CH3][Sn]([CH3])([Cl])[Cl] | inactive | –
BrCBr | inactive | –
O=P1(NCCCl)OCCCN1CCCl (stereo unspecified) | inactive | –
CC(Cc1ccc(C(C)(C)C)cc1)CN1C[C@@H](C)O[C@@H](C)C1 (stereo partly specified) | inactive | –
O=C(O)c1cc[c]([Hg][Cl])cc1 | inactive | –

SMILES | outcome | AC50
C[N+](C)(C)CC(=O)O | inactive | –
O=S(=O)(c1ccccc1)c1ccccc1 | inactive | –
Clc1ccc(-c2ccccc2)cc1 | inactive | –
CN(C)C(=O)C(c1ccccc1)c1ccccc1 | inactive | –
C=CCc1ccc(OC(=O)Cc2ccccc2)c(OC)c1 | inactive | –
O=P(O)(Oc1ccccc1)Oc1ccccc1 | inactive | –
CC1CCCC1.[C-]#[O+].[C-]#[O+].[C-]#[O+].[Mn] | inactive | –
[Cl][Sb]([Cl])[Cl] | inactive | –
CCC(=O)c1ccc(Cl)cc1 | inactive | –
CC1(C)CC(=O)CC(C)(C)N1[O] | inactive | –
SCc1ccco1 | inactive | –
O=CNC(N1CCN(C(NC=O)C(Cl)(Cl)Cl)CC1)C(Cl)(Cl)Cl (stereo unspecified) | inactive | –
Oc1cc(Cl)ccc1Cl | inactive | –
O=[N+]([O-])c1cc(C(F)(F)F)c(Cl)c([N+](=O)[O-])c1Cl | inactive | –
C[C@]12CCC(=O)C(O)=C1CC[C@@H]1[C@@H]2CC[C@]2(C)C(=O)CC[C@@H]12 | inactive | –
CSc1nc(N=[N+]=[N-])nc(NC(C)C)n1 | inactive | –

Test system: not listed separately
Test: ATG_Sox_CIS: Attagene CIS-FACTORIAL HepG2 Assay for human SRY-box transcription factor (SOX) (AID 2282960)
Conditions: HepG2 Attagene cis-factorial SOX reporter, mRNA; actives raise or lower the signal
Summary of the method: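 Transient MRTU transfection of HepG2; 24 h compound incubation; TriZol RNA, oligo(dT) RT, PCR, 6-FAM primer extension, HpaI cut, CE. Bidirectional fit, DMSO = baseline.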

SMILES | outcome | AC50
Nc1ccc(-c2ccc(N)c(N)c2)cc1N | inactive | –
CCOP(O)OCC | inactive | –
C#CC1(O)CCCCC1 | inactive | –
O=c1[nH]c(Cl)c(Cl)cc1Cl | inactive | –
CCC(C)c1cc(C(C)(C)C)cc(-n2nc3ccccc3n2)c1O (stereo unspecified) | inactive | –
[CH3][Sn]([Cl])([Cl])[Cl] | inactive | –
Nc1c(Cl)c(Cl)c(Cl)c(Cl)c1Cl | inactive | –
COC(=O)c1ccccc1S(=O)(=O)NC(=O)Nc1nc(C)cc(C)n1 | inactive | –
Nc1ccccc1C(=O)OCCc1ccccc1 | inactive | –
N#Cc1cccc(C#N)c1 | inactive | –
O=C(O)CCCc1ccc(N(CCCl)CCCl)cc1 | inactive | –
Nc1cc(Cl)cc(Cl)c1 | inactive | –
COc1ncc(F)c2nc(S(=O)(=O)Nc3c(F)cccc3F)nn12 | inactive | –
COC(C)(C)CCC[C@H](C)C/C=C/C(C)=C/C(=O)OC(C)C | inactive | –
[CH3][Sn]([CH3])([Cl])[Cl] | inactive | –
BrCBr | inactive | –
CCc1cccc(C)c1N(C(=O)CCl)[C@@H](C)COC | inactive | –
O=P1(NCCCl)OCCCN1CCCl (stereo unspecified) | inactive | –
CC(Cc1ccc(C(C)(C)C)cc1)CN1C[C@@H](C)O[C@@H](C)C1 (stereo partly specified) | – | 24.7 µM (active)
O=C(O)c1cc[c]([Hg][Cl])cc1 | inactive | –

SMILES | outcome | AC50
C[N+](C)(C)CC(=O)O | inactive | –
O=S(=O)(c1ccccc1)c1ccccc1 | inactive | –
Clc1ccc(-c2ccccc2)cc1 | inactive | –
CN(C)C(=O)C(c1ccccc1)c1ccccc1 | inactive | –
C=CCc1ccc(OC(=O)Cc2ccccc2)c(OC)c1 | inactive | –
O=P(O)(Oc1ccccc1)Oc1ccccc1 | inactive | –
CC1CCCC1.[C-]#[O+].[C-]#[O+].[C-]#[O+].[Mn] | inactive | –
O=C(O)COc1ccccc1 | inactive | –
[Cl][Sb]([Cl])[Cl] | inactive | –
CCC(=O)c1ccc(Cl)cc1 | inactive | –
Cc1ccc(N(SC(F)(Cl)Cl)S(=O)(=O)N(C)C)cc1 | – | 18.5 µM (active)
CC1(C)CC(=O)CC(C)(C)N1[O] | inactive | –
SCc1ccco1 | inactive | –
O=CNC(N1CCN(C(NC=O)C(Cl)(Cl)Cl)CC1)C(Cl)(Cl)Cl (stereo unspecified) | inactive | –
Oc1cc(Cl)ccc1Cl | inactive | –
O=[N+]([O-])c1cc(C(F)(F)F)c(Cl)c([N+](=O)[O-])c1Cl | – | 5.81 µM (active)
C[C@]12CCC(=O)C(O)=C1CC[C@@H]1[C@@H]2CC[C@]2(C)C(=O)CC[C@@H]12 | inactive | –
CSc1nc(N=[N+]=[N-])nc(NC(C)C)n1 | inactive | –
O=[N+]([O-])O.O=[N+]([O-])O.[Cd] | – | 1.31 µM (active)

Biological target: Transcription factor Sp1 (Homo sapiens) (UniProt P08047)
Test: ATG_Sp1_CIS: Attagene CIS-FACTORIAL HepG2 Assay for human Specificity Protein 1 (Sp1) (AID 2282961)
Conditions: HepG2 Sp1 cis-reporter transcription, actives raise or lower the signal
Summary of the method: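 Endogenous Sp1 activity was gauged in human liver HepG2 cells bearing transfected reporter units under a cis-regulating promoter. After 24 h dosing, reporter mRNA was quantified by RT-PCR with capillary electrophoresis, and activity fitted bidirectionally versus DMSO.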

Chain of Transcription factor Sp1 (Homo sapiens) (P08047 whole entry, looked up): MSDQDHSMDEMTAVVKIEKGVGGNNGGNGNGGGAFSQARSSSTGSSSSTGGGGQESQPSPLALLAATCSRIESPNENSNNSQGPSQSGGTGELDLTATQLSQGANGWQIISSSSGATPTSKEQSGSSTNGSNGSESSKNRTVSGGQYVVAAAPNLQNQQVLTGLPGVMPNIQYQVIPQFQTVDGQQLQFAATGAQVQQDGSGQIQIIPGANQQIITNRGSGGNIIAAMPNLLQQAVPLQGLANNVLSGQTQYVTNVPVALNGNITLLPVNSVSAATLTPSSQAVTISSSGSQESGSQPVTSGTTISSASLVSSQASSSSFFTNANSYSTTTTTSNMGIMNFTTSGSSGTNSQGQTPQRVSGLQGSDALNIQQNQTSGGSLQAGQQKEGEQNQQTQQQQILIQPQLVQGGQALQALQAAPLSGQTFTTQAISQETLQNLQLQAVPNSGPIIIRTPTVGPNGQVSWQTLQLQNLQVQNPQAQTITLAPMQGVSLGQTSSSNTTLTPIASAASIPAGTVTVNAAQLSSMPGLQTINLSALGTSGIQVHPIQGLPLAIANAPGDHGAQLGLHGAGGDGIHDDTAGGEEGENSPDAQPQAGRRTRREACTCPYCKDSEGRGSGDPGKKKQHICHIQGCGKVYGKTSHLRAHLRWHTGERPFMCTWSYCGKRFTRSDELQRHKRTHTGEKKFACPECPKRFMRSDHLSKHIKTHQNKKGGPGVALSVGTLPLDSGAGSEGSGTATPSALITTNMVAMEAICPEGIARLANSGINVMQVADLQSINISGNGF

SMILES | outcome | AC50
Nc1ccc(-c2ccc(N)c(N)c2)cc1N | inactive | –
CCOP(O)OCC | inactive | –
C#CC1(O)CCCCC1 | inactive | –
O=c1[nH]c(Cl)c(Cl)cc1Cl | inactive | –
CCC(C)c1cc(C(C)(C)C)cc(-n2nc3ccccc3n2)c1O (stereo unspecified) | inactive | –
[CH3][Sn]([Cl])([Cl])[Cl] | inactive | –
Nc1c(Cl)c(Cl)c(Cl)c(Cl)c1Cl | inactive | –
COC(=O)c1ccccc1S(=O)(=O)NC(=O)Nc1nc(C)cc(C)n1 | inactive | –
Nc1ccccc1C(=O)OCCc1ccccc1 | inactive | –
N#Cc1cccc(C#N)c1 | inactive | –
O=C(O)CCCc1ccc(N(CCCl)CCCl)cc1 | inactive | –
Nc1cc(Cl)cc(Cl)c1 | inactive | –
COc1ncc(F)c2nc(S(=O)(=O)Nc3c(F)cccc3F)nn12 | inactive | –
COC(C)(C)CCC[C@H](C)C/C=C/C(C)=C/C(=O)OC(C)C | inactive | –
[CH3][Sn]([CH3])([Cl])[Cl] | inactive | –
BrCBr | inactive | –
CCc1cccc(C)c1N(C(=O)CCl)[C@@H](C)COC | inactive | –
O=P1(NCCCl)OCCCN1CCCl (stereo unspecified) | inactive | –
CC(Cc1ccc(C(C)(C)C)cc1)CN1C[C@@H](C)O[C@@H](C)C1 (stereo partly specified) | inactive | –
O=C(O)c1cc[c]([Hg][Cl])cc1 | – | 11.1 µM (active)

SMILES | outcome | AC50
C[N+](C)(C)CC(=O)O | inactive | –
O=S(=O)(c1ccccc1)c1ccccc1 | inactive | –
Clc1ccc(-c2ccccc2)cc1 | – | 117 µM (active)
CN(C)C(=O)C(c1ccccc1)c1ccccc1 | inactive | –
C=CCc1ccc(OC(=O)Cc2ccccc2)c(OC)c1 | inactive | –
O=P(O)(Oc1ccccc1)Oc1ccccc1 | inactive | –
CC1CCCC1.[C-]#[O+].[C-]#[O+].[C-]#[O+].[Mn] | inactive | –
O=C(O)COc1ccccc1 | inactive | –
[Cl][Sb]([Cl])[Cl] | inactive | –
CCC(=O)c1ccc(Cl)cc1 | inactive | –
Cc1ccc(N(SC(F)(Cl)Cl)S(=O)(=O)N(C)C)cc1 | – | 18.8 µM (active)
CC1(C)CC(=O)CC(C)(C)N1[O] | inactive | –
SCc1ccco1 | inactive | –
O=CNC(N1CCN(C(NC=O)C(Cl)(Cl)Cl)CC1)C(Cl)(Cl)Cl (stereo unspecified) | inactive | –
Oc1cc(Cl)ccc1Cl | inactive | –
O=[N+]([O-])c1cc(C(F)(F)F)c(Cl)c([N+](=O)[O-])c1Cl | – | 6.68 µM (active)
C[C@]12CCC(=O)C(O)=C1CC[C@@H]1[C@@H]2CC[C@]2(C)C(=O)CC[C@@H]12 | inactive | –
CSc1nc(N=[N+]=[N-])nc(NC(C)C)n1 | inactive | –
O=[N+]([O-])O.O=[N+]([O-])O.[Cd] | – | 1.38 µM (active)
